Assay results reported in PubChem BioAssay AID1159580 (chemical genetic matrix, 2015).
“And” between values parts separate entries of the source, which are not always exact repeats. Identical values can stand only once. Screen size: about 5,500 compounds; about 2,000 (36%) were called active. Another 18% or so got no clear call; they are omitted. Rule as the data show it: active = normalized growth mostly below about 0.91 (no sharp cut-off); inconclusive = no clear call, values can overlap the other calls; inactive = mostly above about 0.92. The list shows a part of the results.

Experiment: chemical genetic growth profiling, strain panel (AID 1159580);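 also: tested at 20 µM; growth read once vehicle control cultures reached saturation at 30 °C; 1 = growth at the plate median or of vehicle wells; lower values mean less growth of the strain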
Conditions: S. cerevisiae deletion strains, growth OD

Measured: normalized growth

Fc1ccc(C(c2ccc(F)cc2)N2CCN(C/C=C/c3ccccc3)CC2)cc1
active: locus YKL160W, strain elf1, hits give low values 0.168 | locus YKR026C, strain gcn3, hits give low values 0.412 | locus YKR091W, strain srl3, hits give low values 0.444 | locus YLL001W, strain dnm1, hits give low values 0.293 | locus YLL026W, hits give low values 0.257 | locus YLL041C, strain sdh2, hits give low values 0.41 | locus YLR027C, strain aat2, hits give low values 0.306 | locus YLR039C, strain RIC1, hits give low values 1.36 [resistant] | locus YLR221C, strain rsa3, hits give low values 0.18 | locus YLR258W, strain gsy2, hits give low values 0.32 | locus YLR262C, strain YPT6 (second series), hits give low values 0.749 | locus YLR320W, strain mms22, hits give low values 0.137 | locus YLR342W, strain FKS1, hits give low values 0.25 | locus YLR357W, strain rsc2, hits give low values 0.544 | locus YLR370C, strain arc18, hits give low values 0.226 | locus YML120C, strain ndi1, hits give low values 0.24 | locus YMR058W, strain fet3, hits give low values 0.266 | locus YMR125W, strain sto1, hits give low values 0.17 | locus YMR129W, hits give low values 0.222 | locus YMR205C, strain PFK2, hits give low values 0.332 | locus YMR231W, strain pep5, hits give low values 0.794 | locus YNL071W, strain lat1, hits give low values 0.119
inactive: locus YJR075W, strain HOC1, hits give low values 0.952 | locus YKL009W, strain mrt4, hits give low values 0.965 | locus YKL068W, hits give low values 0.982 | locus YKL085W, strain MDH1 (second series), hits give low values 0.974 | locus YKL085W, strain MDH1, hits give low values 0.974 | locus YKL190W, strain CNB1, hits give low values 0.974 | locus YKR001C, strain vps1, hits give low values 0.972 | locus YLR058C, strain SHM2, hits give low values 0.981 | locus YLR102C, strain apc9, hits give low values 0.988 | locus YLR113W, strain HOG1, hits give low values 0.963 | locus YLR262C, strain YPT6, hits give low values 1.34 | locus YLR268W, strain sec22, hits give low values 0.933 | locus YLR330W, strain CHS5, hits give low values 0.988 | locus YLR342W, strain FKS1 (second series), hits give low values 0.981 | locus YLR371W, strain rom2, hits give low values 0.969 | locus YLR384C, strain iki3, hits give low values 0.957 | locus YLR418C, strain cdc73, hits give low values 0.993 | locus YML016C, strain PPZ1, hits give low values 0.992 | locus YML032C, strain rad52, hits give low values 0.948 | locus YML124C, strain tub3, hits give low values 0.991 | locus YMR078C, strain ctf18, hits give low values 0.966 | locus YMR223W, strain ubp8, hits give low values 0.988 | locus YMR263W, strain SAP30, hits give low values 0.968 | locus YMR307W, strain GAS1, hits give low values 1.28 and 0.996 | locus YNL067W, strain RPL9B, hits give low values 0.964
